The values that follow come from PubChem BioAssay (Tox21).

A number with no mark means an inactive call. Results filed as inconclusive are left out. The source made the active and inactive calls. Unless noted, the call rests on the fitted dose curve; in most records, active means well fitted curve in the direction sought with a large enough effect in the repeat runs; inconclusive means weak or mixed curves; inactive means no such curve, though single readings can be large; an effect the other way counts as inactive or inconclusive.

The nature of experiment [1]: qHTS assay to identify small molecule antagonists of the sonic hedgehog signaling (Shh) pathway (AID 1259369; calls by dose curve; further: nearly all actives have a fitted effect of over 45% in size; further: potency means the concentration at half of the fitted maximal effect). In outline: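 NIH/3T3-derived Gli1-Luc reporter cells plated 4 h, dosed with compound, then stimulated with conditioned medium for 24 h at 37 C. Firefly luciferase luminescence read after 30 min with detection reagent at room temperature.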
Experiment [2] in a line: qHTS assay to identify small molecule agonists of the androgen receptor (AR) signaling pathway in the presence of an antagonist - cell viability counter screen (AID 1259379). Further: nearly all actives have a fitted effect of over 25% in size. Further: potency means the concentration at half of the fitted maximal effect. In outline:
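MDA-kb2 cells (MMTV-luciferase, AR/GR), 3,000/well, 5 h attachment, then 3.0 µM nilutamide (final) and compounds at 15 concentrations. Viability by CellTiter-Fluor fluorescence after 16 h at 37 °C, 0% CO2, in the reporter wells.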

The nature of experiment [3]: qHTS assay to identify small molecule agonists of the estrogen receptor beta (ER-beta) signaling pathway - cell viability counter screen (AID 1259380). Further: nearly all actives have a fitted effect of over 30% in size. Further: potency means the concentration at half of the fitted maximal effect. In outline:
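ER-beta-UAS-bla HEK293T cells in medium with 2% charcoal-stripped FBS, pre-incubated 6 hr, then treated 16 hr at 37C. Cytotoxicity read in the same wells by CellTiter-Glo luminescence after 30 min at room temperature.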

Experiment [4] can be described thus: qHTS assay to identify small molecule antagonists of the estrogen receptor beta (ER-beta) signaling pathway - cell viability counter screen (AID 1259382). Further: nearly all actives have a fitted effect of over 55% in size. Further: potency means the concentration at half of the fitted maximal effect. In outline:
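ER-beta-UAS-bla HEK293T cells in 2% charcoal-stripped FBS medium, treated with compound plus 1 nM 17-beta-estradiol for 16 h at 37C. Viability read by CellTiter-Glo luminescence after 30 min at room temperature in the same wells.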

Experiment [5] is described as follows: qHTS assay to identify small molecule antagonists of the progesterone receptor (PR) signaling pathway - cell viability counter screen (AID 1346798). Further: nearly all actives have a fitted effect of over 50% in size. Further: potency means the concentration at half of the fitted maximal effect. In outline: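 PR-UAS-bla HEK293T cells in medium with 2% charcoal-stripped FBS were treated with compounds plus R5020 for 16 hr at 37C. Cell viability was then read by CellTiter-Glo luminescence after 30 min at room temperature in the same wells.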

Experiment [6] is described as follows: qHTS assay to identify small molecule agonists of the progesterone receptor (PR) signaling pathway - cell viability counter screen (AID 1346799; calls by dose curve; further: nearly all actives have a fitted effect of over 45% in size; further: potency means the concentration at half of the fitted maximal effect). In outline: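 PR-UAS-bla HEK293T cells, 3,000 per well in medium with 2% charcoal-stripped FBS, were preincubated 6 hr at 37C, then exposed to compounds for 16 hr; viability was read as CellTiter-Glo luminescence after 30 min at room temperature.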

A short description of experiment [7]: qHTS assay to identify small molecule antagonists of the TGF-beta/Smad signaling pathway - cell viability counter screen (AID 1346824). Further: nearly all actives have a fitted effect of over 50% in size. In outline: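 Cytotoxicity counter-screen run in the same wells as the beta-lactamase Smad reporter read: CellTiter-Glo luminescence after 30 min at room temperature. HEK 293T SBE-bla cells had 5 hr compound exposure at 37 C with TGF-beta1 (0.25 ng/mL stock).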

Experiment [8] in a line: qHTS assay to identify small molecule agonists of the TGF-beta/Smad signaling pathway - cell viability counter screen (AID 1346829). Further: top concentration of the series differs between compounds; nearly all actives have a fitted effect of over 45% in size. In outline: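 Cytotoxicity counter screen: CellTiter-Glo luminescence (30 min, room temperature) measured in the SBE-bla HEK 293T reporter wells after 5 hr compound treatment at 37 C and the 2 hr substrate step.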
Experiment [9] in a line: qHTS assay to identify small molecule agonists of the TGF-beta/Smad signaling pathway (AID 1346859; active means well fitted activation curve with a large enough effect in the signal ratio in the repeat runs, not every such curve was filed as active; the % refers to the signal ratio; further: series mostly up to about 77 µM). In outline: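 HEK 293T cells stably carrying a beta-lactamase reporter driven by the Smad binding element were seeded overnight, exposed to DMSO-dissolved compounds for 5 hr at 37 C, 5% CO2, then loaded with FRET substrate for 2 hr at room temperature.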
For experiment [10], the target named is Thyrotropin-releasing hormone receptor (Homo sapiens) (UniProt P34981). Kind of experiment: qHTS assay to identify small molecule agonists of the thyrotropin-releasing hormone receptor (TRHR) signaling pathway (AID 1346891; calls by dose curve; further: series mostly up to about 58 µM). In outline: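 TRHR-expressing HEK293 cells were plated 18 h at 37 °C/5% CO2, loaded with calcium dye 2 h at 37 °C, then given compound in DMSO; fluorescence was read kinetically for 3 min at 1 s intervals.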
Chain of Thyrotropin-releasing hormone receptor (Homo sapiens) (P34981 whole entry, looked up): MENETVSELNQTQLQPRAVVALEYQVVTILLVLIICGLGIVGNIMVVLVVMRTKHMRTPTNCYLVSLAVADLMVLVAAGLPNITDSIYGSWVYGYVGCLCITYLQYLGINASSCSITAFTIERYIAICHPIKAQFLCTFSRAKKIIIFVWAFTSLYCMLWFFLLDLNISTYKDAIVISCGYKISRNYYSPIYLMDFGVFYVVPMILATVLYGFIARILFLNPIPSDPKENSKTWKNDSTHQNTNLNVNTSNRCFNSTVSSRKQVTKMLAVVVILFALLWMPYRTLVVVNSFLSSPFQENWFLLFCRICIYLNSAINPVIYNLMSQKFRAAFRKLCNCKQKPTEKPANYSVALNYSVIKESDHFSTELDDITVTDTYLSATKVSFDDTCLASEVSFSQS

The target of experiment [11] is Androgen receptor (Homo sapiens) (UniProt P10275). Nature of the experiment: qHTS assay to identify small molecule agonists of the androgen receptor (AR) signaling pathway in the presence of an antagonist (AID 1259381; calls by dose curve; further: nearly all actives have a fitted effect of over 15% in size). In outline:
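MDA-kb2 cells carrying MMTV-luciferase (AR/GR responsive), 3,000 cells/well, co-treated with 3.0 uM nilutamide final. Compounds at 15 concentrations, 16 hr at 37C without CO2. Luciferase luminescence read after 30 min with ONE-Glo.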

The target in experiment [12] is Estrogen receptor (Homo sapiens) (UniProt P03372). Kind of experiment: qHTS assay to identify small molecule agonists of the estrogen receptor alpha (ER-alpha) signaling pathway in the presence of an antagonist (AID 1259383; calls by dose curve; further: top concentration of the series differs between compounds; nearly all actives have a fitted effect of over 15% in size). In outline: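 VM7Luc4E2 cells express endogenous full-length ER-alpha with an ERE-luciferase reporter and were hormone-deprived for 5 days. Compounds at 15 concentrations were added with 10.0nM ICI-182,780 for 22hr at 37C. Luminescence was read with ONE-Glo.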
Chain of Estrogen receptor (Homo sapiens) (P03372 whole entry, looked up): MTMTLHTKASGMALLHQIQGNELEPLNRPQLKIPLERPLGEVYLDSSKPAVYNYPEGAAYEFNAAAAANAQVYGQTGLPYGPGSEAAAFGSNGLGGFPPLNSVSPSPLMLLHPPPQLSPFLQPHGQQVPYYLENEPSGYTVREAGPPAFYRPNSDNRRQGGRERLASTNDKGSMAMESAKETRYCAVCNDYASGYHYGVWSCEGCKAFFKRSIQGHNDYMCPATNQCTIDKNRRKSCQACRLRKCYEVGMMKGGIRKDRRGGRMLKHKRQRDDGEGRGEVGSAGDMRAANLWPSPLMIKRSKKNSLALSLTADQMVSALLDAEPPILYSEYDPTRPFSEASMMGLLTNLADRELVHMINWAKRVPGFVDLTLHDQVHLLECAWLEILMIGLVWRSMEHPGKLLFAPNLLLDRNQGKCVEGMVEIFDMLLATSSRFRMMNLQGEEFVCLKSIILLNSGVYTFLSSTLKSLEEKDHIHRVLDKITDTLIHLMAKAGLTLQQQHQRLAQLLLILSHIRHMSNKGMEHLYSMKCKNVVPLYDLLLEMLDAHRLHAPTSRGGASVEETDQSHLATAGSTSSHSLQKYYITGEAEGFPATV

Experiment [13] can be described thus: qHTS assay to identify small molecule agonists or antagonists of the thyroid stimulating hormone receptor (TSHR) signaling pathway - wild type cell line counter screen (AID 1259384; calls by dose curve). In outline: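 Counter screen in untransfected Hek293: compounds (15-point titration, triplicate) plus phosphodiesterase inhibitor Ro20-1724 added after 18 h plating; 30 min RT. Intracellular cAMP via competitive d2/cryptate immunoassay, 1 h incubation.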

Experiment [14] deals with Thyrotropin receptor (Homo sapiens) (UniProt P16473). Nature of the experiment: qHTS assay to identify small molecule antagonists of the thyroid stimulating hormone receptor (TSHR) signaling pathway (AID 1259385; calls by dose curve; further: nearly all actives have a fitted effect of over 20% in size). In outline:
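Antagonist mode: compound-treated TSHR-expressing HEK293 cells were stimulated with 1.5 ng/mL TSH (final) in presence of Ro20-1724 for 30 min at RT. HTRF cAMP detection after 1 h; each compound tested at 15 concentrations, triplicate.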

The nature of experiment [15]: qHTS assay to identify small molecule agonists of the estrogen receptor alpha (ER-alpha) signaling pathway in the presence of an antagonist - cell viability counter screen (AID 1259386).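 Further: series mostly up to about 92 µM; cells exposed to compounds for 22 h at 37 °C before the viability read; nearly all actives have a fitted effect of over 30% in size.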 In outline:
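Cell viability in VM7Luc4E2 cells (endogenous full-length ER-alpha) measured by CellTiter-Fluor fluorescence in the same wells as the luciferase screen. Cells pre-cultured 5 days in charcoal-stripped serum, then treated 22 h with compounds at 15 concentrations plus 10.0nM ICI-182,780.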

Experiment [16] concerns the target Progesterone receptor (Homo sapiens) (UniProt P06401). Nature of the experiment: qHTS assay to identify small molecule agonists of the progesterone receptor (PR) signaling pathway (AID 1346784; calls by dose curve; further: nearly all actives have a fitted effect of over 30% in size). In outline:
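PR-UAS-bla HEK 293T cells carrying a UAS-driven beta-lactamase reporter were seeded in medium with 2% charcoal-stripped FBS, preincubated 6 hr at 37C, then exposed to compounds in DMSO for 16 hr; agonism was read by LiveBLAzer B/G FRET fluorescence.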

Experiment [17] has the same target. Nature of the experiment: qHTS assay to identify small molecule antagonists of the progesterone receptor (PR) signaling pathway (AID 1346795; active means well fitted inhibition curve with a large enough effect in the signal ratio in the repeat runs, not every such curve was filed as active; the % refers to the signal ratio; further: potency means the concentration at half of the fitted maximal effect). In outline:
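PR-UAS-bla HEK293T cells carrying a UAS-driven beta-lactamase reporter were plated in medium with 2% charcoal-stripped FBS and rested 6 hr at 37C. Compounds were added with 1 nM R5020 (final) for 16 hr, then FRET substrate loaded 2 hr at room temperature.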

Experiment [18] addresses Thyrotropin-releasing hormone receptor (Homo sapiens) (UniProt P34981). Kind of experiment: qHTS assay to identify small molecule antagonists of the thyrotropin-releasing hormone receptor (TRHR) signaling pathway (AID 1346877; active means well fitted inhibition curve with a large enough effect in the repeat runs, not every such curve was filed as active; further: series mostly up to about 51 µM). In outline:
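TRHR-expressing HEK293 cells loaded with calcium dye for 2 h at 37 C; compounds pre-incubated 5 min at room temperature before TRH challenge at 1 nM final. Intracellular calcium fluorescence read kinetically for 3 min; 15 concentrations in triplicate.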

Chain of Thyrotropin receptor (Homo sapiens) (P16473 whole entry, looked up): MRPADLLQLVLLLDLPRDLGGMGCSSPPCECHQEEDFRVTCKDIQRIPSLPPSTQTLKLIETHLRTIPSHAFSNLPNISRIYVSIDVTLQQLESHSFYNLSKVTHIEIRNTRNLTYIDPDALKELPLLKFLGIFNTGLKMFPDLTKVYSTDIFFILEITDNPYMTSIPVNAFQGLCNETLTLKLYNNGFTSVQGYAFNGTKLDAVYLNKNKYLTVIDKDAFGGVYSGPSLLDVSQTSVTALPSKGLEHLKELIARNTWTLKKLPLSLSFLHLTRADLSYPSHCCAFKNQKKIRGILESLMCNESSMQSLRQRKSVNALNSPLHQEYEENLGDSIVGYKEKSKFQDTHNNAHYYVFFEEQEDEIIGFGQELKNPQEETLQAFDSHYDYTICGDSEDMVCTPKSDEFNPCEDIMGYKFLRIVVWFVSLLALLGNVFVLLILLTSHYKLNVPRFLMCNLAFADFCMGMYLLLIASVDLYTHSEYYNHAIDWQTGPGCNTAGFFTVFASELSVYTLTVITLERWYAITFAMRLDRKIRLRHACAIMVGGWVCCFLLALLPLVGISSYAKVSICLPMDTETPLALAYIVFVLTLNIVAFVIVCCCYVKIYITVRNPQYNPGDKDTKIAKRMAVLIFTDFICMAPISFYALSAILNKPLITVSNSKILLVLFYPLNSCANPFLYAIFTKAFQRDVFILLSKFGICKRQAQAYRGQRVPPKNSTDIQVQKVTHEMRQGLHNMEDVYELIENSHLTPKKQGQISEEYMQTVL
Chain of Progesterone receptor (Homo sapiens) (P06401 whole entry, looked up): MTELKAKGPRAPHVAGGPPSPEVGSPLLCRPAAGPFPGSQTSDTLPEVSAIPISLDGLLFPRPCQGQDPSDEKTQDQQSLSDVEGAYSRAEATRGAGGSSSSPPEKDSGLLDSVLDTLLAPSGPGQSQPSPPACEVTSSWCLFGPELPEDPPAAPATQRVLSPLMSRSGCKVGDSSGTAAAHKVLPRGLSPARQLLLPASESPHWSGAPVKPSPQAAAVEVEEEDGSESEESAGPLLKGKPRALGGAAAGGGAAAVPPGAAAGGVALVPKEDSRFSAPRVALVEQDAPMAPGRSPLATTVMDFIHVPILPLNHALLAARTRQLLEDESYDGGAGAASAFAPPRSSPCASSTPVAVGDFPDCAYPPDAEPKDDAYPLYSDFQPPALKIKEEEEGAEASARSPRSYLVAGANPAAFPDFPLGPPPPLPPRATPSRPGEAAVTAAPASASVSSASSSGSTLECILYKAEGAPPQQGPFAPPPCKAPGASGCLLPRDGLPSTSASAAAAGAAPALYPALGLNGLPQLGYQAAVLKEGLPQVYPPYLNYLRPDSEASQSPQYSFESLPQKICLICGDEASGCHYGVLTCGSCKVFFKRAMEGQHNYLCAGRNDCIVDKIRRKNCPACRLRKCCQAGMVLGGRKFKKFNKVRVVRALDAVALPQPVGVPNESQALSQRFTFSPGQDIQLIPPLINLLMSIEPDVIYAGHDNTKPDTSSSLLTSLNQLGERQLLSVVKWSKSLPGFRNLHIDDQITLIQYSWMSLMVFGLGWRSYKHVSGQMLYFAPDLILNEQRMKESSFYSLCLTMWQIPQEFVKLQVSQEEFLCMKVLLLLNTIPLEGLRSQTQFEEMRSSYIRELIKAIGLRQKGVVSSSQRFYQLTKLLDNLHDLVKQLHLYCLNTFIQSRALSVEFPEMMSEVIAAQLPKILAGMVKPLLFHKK
Chain of Androgen receptor (Homo sapiens) (P10275 whole entry, looked up): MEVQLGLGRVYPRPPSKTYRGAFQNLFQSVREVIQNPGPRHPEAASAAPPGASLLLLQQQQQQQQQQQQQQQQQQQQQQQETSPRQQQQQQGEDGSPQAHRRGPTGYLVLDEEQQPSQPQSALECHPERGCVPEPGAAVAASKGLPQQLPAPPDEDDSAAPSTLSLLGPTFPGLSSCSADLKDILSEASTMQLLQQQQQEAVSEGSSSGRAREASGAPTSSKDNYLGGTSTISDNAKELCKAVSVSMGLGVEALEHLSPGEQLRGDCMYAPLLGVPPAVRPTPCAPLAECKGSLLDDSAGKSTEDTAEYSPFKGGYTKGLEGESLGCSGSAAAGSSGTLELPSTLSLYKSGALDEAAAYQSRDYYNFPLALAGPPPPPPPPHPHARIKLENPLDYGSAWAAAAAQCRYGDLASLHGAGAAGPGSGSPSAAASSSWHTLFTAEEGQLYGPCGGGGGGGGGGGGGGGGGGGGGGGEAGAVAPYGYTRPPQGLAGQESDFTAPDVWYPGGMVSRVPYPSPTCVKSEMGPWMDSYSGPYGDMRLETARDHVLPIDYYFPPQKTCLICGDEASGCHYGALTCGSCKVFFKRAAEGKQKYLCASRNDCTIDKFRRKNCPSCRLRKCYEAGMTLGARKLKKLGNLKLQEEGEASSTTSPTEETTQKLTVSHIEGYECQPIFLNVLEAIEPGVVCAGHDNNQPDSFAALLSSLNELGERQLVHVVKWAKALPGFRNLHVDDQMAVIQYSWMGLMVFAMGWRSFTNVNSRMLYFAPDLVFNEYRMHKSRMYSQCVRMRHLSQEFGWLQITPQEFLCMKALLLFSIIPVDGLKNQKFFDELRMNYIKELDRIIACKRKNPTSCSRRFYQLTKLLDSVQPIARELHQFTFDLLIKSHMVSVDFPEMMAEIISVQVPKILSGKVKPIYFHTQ

On to `CCN(CC)CCOc1ccc2c(c1)C(=O)c1cc(OCCN(CC)CC)ccc1-2`, for which the Potency result in experiment [1], in experiment [7], in experiment [8] and in [10] was “inactive” each time. In addition, the Potency is 13.3 µM (active) in experiment [2]; 18.8 µM (active) in experiment [3]; 18.8 µM (active) in [4]; 13.3 µM (active) in [5]; 16.8 µM (active) in [6]. For the same compound, the call in [9] was inactive.
On to `NCCCN(CCO)CCO`, for which the Potency result in experiment [1], in experiment [2], in [11], in experiment [4], in [12] and in [13] was “inactive” in each case. Further, the Potency result in experiment [14], in experiment [15], in experiment [17], in experiment [5], in [6] and in experiment [7] was “inactive” in each case. The Potency entry in experiment [8] and in experiment [10] was “inactive” in each case. Also, the compound was classed as inactive in experiment [16], in experiment [9] and in experiment [18].
`O=C(CC(=O)c1ccccc1)c1ccccc1`: the Potency result in [1], in experiment [2], in [3], in [13], in experiment [14] and in [15] was “inactive” in each case. For the same compound, the Potency result in experiment [5], in experiment [6], in experiment [7] and in experiment [8] was “inactive” each time. In addition, the compound was called inactive in experiment [16] and in experiment [9]. Besides, the Potency in experiment [17] was 65.7 µM (active).
For the compound `CCCCCCCCCCCCC(=O)O`, the Potency in experiment [1] was 2.74 µM (active); in experiment [6], 19.4 µM (active). The Potency entry in [2], in [12], in [13], in experiment [14], in experiment [15] and in experiment [17] was “inactive” in each case. In addition, the Potency entry in [7], in experiment [8] and in experiment [10] was “inactive” in each case. The compound was classed as inactive in experiment [9] and in experiment [18].
With `Cc1cc(NC(=O)C(=O)O)cc(C)c1Oc1ccc(O)c2c1CCC2`, the Potency result in experiment [1], in [2], in experiment [11], in [4], in [12] and in experiment [15] was “inactive” each time. Further, the Potency entry in experiment [17], in experiment [5], in [6], in experiment [7], in [8] and in experiment [10] was “inactive” each time. Besides, the compound was classed as inactive in experiment [16] and in experiment [9].
Regarding `N#CCc1cccc(C(F)(F)F)c1`, the Potency entry in experiment [1], in [2], in experiment [12], in [13], in experiment [14] and in [15] was “inactive” throughout. Besides, the Potency result in experiment [17], in [5], in experiment [6], in experiment [7], in [8] and in experiment [10] was “inactive” throughout. For the same compound, the outcome in experiment [16] and in experiment [9] was inactive.
On to `FC(F)(F)C(F)(F)C(F)(F)C(F)(F)C(F)(F)C(F)(F)CCI`, for which the Potency entry in experiment [1], in experiment [2], in experiment [4], in experiment [12], in experiment [13] and in experiment [14] was “inactive” in each case. The Potency entry in [15], in experiment [17], in experiment [5], in experiment [6], in experiment [7] and in [8] was “inactive” throughout. The Potency entry in experiment [10] is “inactive”. The result in experiment [16] and in experiment [9] was inactive.
As to `CN1CCC[C@@H]1c1cccnc1`, the Potency entry in [1], in experiment [2], in [3], in experiment [4], in experiment [15] and in experiment [17] was “inactive” throughout. Besides, the Potency entry in experiment [5], in experiment [6], in experiment [8] and in experiment [10] was “inactive” in each case. Moreover, the compound was classed as inactive in experiment [16], in [9] and in experiment [18].
Consider `CC(C(=O)O)c1ccc(C(=O)c2ccccc2)s1` (stereo unspecified), for which the Potency entry in [1], in experiment [2], in [3], in [4], in experiment [15] and in [17] was “inactive” in each case. Moreover, the Potency result in experiment [5], in experiment [6], in [8] and in [10] was “inactive” in each case. The compound was classed as inactive in [16] and in [18].
